Rows were chosen to be rich in hits. Some 8.1% of all compounds tested hit in one or more screens of this group.
KB-3-1 tox – KB-3-1 parental cell cytotoxicity. KB-3-1 viability, CellTiter-Glo ATP luminescence, 72 h. Potency, µM (highest dose often 46.1 µM), actives largely listed as cytotoxic. 400,000 compounds, 1.4% hits. AID 1347075; also: % is scaled to controls: 0 for no effect and ±100 for the full control effect; nearly all actives have a fitted effect of over 60% in size
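72 h, 37 °C compound treatment of KB-3-1 parental cells; CellTiter-Glo added, 10 min, luminescence read. Data corrected against DMSO-only plates and normalized before curve fitting.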
SW480 rereplic – induces DNA re-replication in SW480 colon adenocarcinoma cells | 340,000 compounds, 1.8% hits | AID 624297 | Potency, µM (highest dose often 46.1 µM), without a hit: at the highest dose re-replication activation, usual class: activators | SW480 DNA re-replication, Hoechst DNA content imaging, 48 h; also: % of control where 0% means no effect; nearly all actives have a fitted effect of over 55% in size
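DNA re-replication was detected as more nuclei of elevated Hoechst intensity after 48 hr exposure to compound (23 nL pinned per well of 250 cells).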
KB-V1 MDR tox – kills drug-selected multidrug resistant KB-V1 cells; KB-V1 MDR cells viability, CellTiter-Glo, 72 h; Potency, µM (highest dose often 46.1 µM), most hits filed as cytotoxic; 400,000 compounds, 3.4% hits; AID 1347076; also: % is scaled to controls: 0 for no effect and ±100 for the full control effect; nearly all actives have a fitted effect of over 60% in size
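KB-V1, DMEM (no phenol red) + 10% FBS; cpd pin-transferred, titration series; 72 h, 37 degrees C; CellTiter-Glo, luminescence. Data normalized, curve-fit.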
MCF10A rerep – DNA re-replication induction in MCF 10a cells; MCF 10A DNA re-replication, Hoechst nuclear intensity, 48 h; Potency, µM (highest dose often 46.1 µM), for the others: top-dose activity, positive = re-replication, hits mostly activators; 350,000 compounds, 2.9% hits; also: % of control where 0% means no effect; nearly all actives have a fitted effect of over 50% in size
ELG1 DNA repair – blocks ELG1-dependent DNA repair in HEK293T cells; HEK293T ELG1-luciferase reporter, luminescence, 16 h; DNA damage induced by 5-fluorouridine; Potency, µM (highest dose often 46.1 µM), for inactives: top-dose activity change, negative = inhibition, usual class: inhibitors; 330,000 compounds, 2.3% hits; AID 504467; also: % is scaled to controls: 0 for no effect and ±100 for the full control effect; nearly all actives have a fitted effect of over 55% in size
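Quantitative HTS, concentration-response format. 2,000 cells/well co-treated with 5-fluorouridine and compound, 16 hr in 5% CO2 at 37 °C; ONE-Glo luminescence read after 30 min.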
Numbers without * were called inactive; i = inactive; ? = inconclusive; . = not tested or not shown; [ ] = dose if it differs, or a comment. Calls follow the shape of the dose curve; as a rule, active = well fitted curve in the direction sought with a large enough effect; inconclusive = small, poorly fitted or top-dose-only effect, or another doubt; inactive = no such curve, though single readings can be large; an effect the other way counts as inactive or inconclusive. Potency is read from the fitted curve at half-maximal effect.

SMILES	KB-3-1 tox	SW480 rereplic	KB-V1 MDR tox	MCF10A rerep	ELG1 DNA repair
Cc1cc(C(=O)N/N=C/c2ccc3c(c2)OCO3)c2ccccc2n1	2.6µM*	10µM*	?	?	?
COC(=O)Cc1ccc(NC(=O)c2ccc(C(C)(C)C)cc2)cc1	?	24%	?	9%	9.2µM*
Cc1cc(C(=O)NNc2ccc(C)c(C)c2)no1	?	?	?	16µM*	8.2µM*
COc1ccc(C2=NN(c3ccc(C=O)cc3)C(c3ccccc3)C2)cc1 (configuration not stated)	i	?	i	?	?
CCOc1cc(S(=O)(=O)NCCCn2ccnc2)ccc1Cl	i	8%	i	-1%	-7%
O=C(c1ccc(Cl)c(S(=O)(=O)N2CCCC2)c1)N1CCN(c2ccc(F)cc2)CC1	?	-3%	5.8µM*	?	21µM*
NC(N)=N/N=C/c1ccc(OCc2ccccc2Cl)cc1	?	13µM*	i	-1%	0%
CCOC(=O)c1cc(-c2ccccc2)sc1NC(=O)C(C)Sc1nnc(N)s1 (configuration not stated)	?	?	2.1µM*	?	23µM*
O=C(N/N=C/c1sc(=O)[nH]c1-[n+]1ccc2ccccc2c1)c1ccccc1[O-]	8.2µM*	140%	?	5%	19%
COc1ccc(N(CC(=O)N/N=C/c2ccc3c(c2)OCO3)S(=O)(=O)c2ccccc2)cc1	.	.	.	.	10%
CCC(=O)Nc1nonc1-c1nc2ccccc2n1Cc1ccc(Cl)c(Cl)c1	i	0%	i	5.2µM*	.
Cn1c(SCC(=O)N2CCCC2)nc2ccccc21	i	2%	i	-3%	-11%
CCOc1ccc(NC(=O)CC2C(=O)N(c3ccc(C)cc3)C(=O)N2C2CCCCC2)cc1 (configuration not stated)	i	.	i	.	.
Cc1ccc(S(=O)(=O)NCCC(=O)N2CCN(C/C=C/c3ccccc3)CC2)cc1	i	-4%	i	4%	-13%
C#CCOCCOCCOCCNc1nc(N2CCN(C(=O)[C@H](CCCN=C(N)N)n3cc(C(N)[C@@H](C)CC)nn3)CC2)nc(N2CCN(C(=O)[C@H](CC(N)=O)n3cc([C@@H](N)CC(N)=O)nn3)CC2)n1 (some centres not stated)	i	-8%	i	-5%	?
Cc1ccc(CC(=O)N(C)CC(=O)Nc2ccc(N3CCOCC3)cc2)cc1C	i	0%	i	2%	?
COc1ccc(C(=O)Nc2ccc3oc(-c4cc(Cl)ccc4Cl)nc3c2)cc1Br	i	.	i	.	.
Cc1nnc(N/N=C/c2cc([N+](=O)[O-])c(N3CCC(C)CC3)cc2N2CCC(C)CC2)n1N	i	?	23µM*	?	?
O=C(CN(c1ccc(Cl)cc1)S(=O)(=O)c1ccc(Cl)c([N+](=O)[O-])c1)NCCc1ccccc1	i	-15%	i	3.7µM*	?
CCO/C(C)=C1/SC(=S)NC1=O	?	-5%[9.22 µM]	i	5%	4%
N#Cc1c(N)[nH]c(C(=O)c2ccccc2)c1-c1ccc(Cl)cc1	i	.	i	.	.
O=C(COc1ccc(Cl)cc1)Nc1ccc(N2CCN(C(=O)c3ccco3)CC2)cc1	?	14%	13µM*	?	-29%
Cc1ccc2nc(NC(=O)c3ccccc3F)sc2c1	i	0%[9.22 µM]	?	24%	?
COc1ccc2cc(-c3cc(C(=O)OCC(=O)Nc4c(C)n(C)n(-c5ccccc5)c4=O)c4ccccc4n3)ccc2c1	i	7%	?	?	?
O=C(Nc1c(C(=O)NCc2ccco2)cnn1-c1ccccc1)c1cccc(F)c1	i	-2%	9.2µM*	0%	?
COc1ccc(-c2csc(NC(=O)CSc3n[nH]c(N)n3)n2)cc1	?	3%	i	12%	?
NC(=O)C1CCN(c2ncc(-c3cccc(N4CCCC4)c3)s2)CC1	i	.	?	.	.
O=C(c1ccc(=O)[nH]n1)N1CCN(S(=O)(=O)c2ccc3ccccc3c2)CC1	i	-8%	i	2%	16µM*

From PubChem
